In the supplement of paper PMC4466140:

Tests used:
Assay in all cases: SPOT peptide array binding signal intensity (averaged, normalized) (arbitrary units (background-subtracted, floor 0; scale differs between SH3 domains)); higher = stronger binding of the SH3 domain to the peptide
[1] = target: SpBzz1-D2
Protocol: (§1)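 GST-tagged SH3 domains from S. cerevisiae (Sc), A. gossypii (Ag), C. albicans (Ca) and S. pombe (Sp) were incubated at 10 ug/ml overnight at 4 C on cellulose SPOT membranes carrying 292 synthetic 15-mer peptides mined from the S. cerevisiae proteome (cysteines replaced by serines). Binding was detected with anti-GST antibody, HRP secondary and chemiluminescence, quantified with Genespotter, and reported as normalized spot intensities averaged over biological replicates.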

[2] = target: SpCyk3
Protocol: as §1

[3] = target: SpHof1
Protocol: as §1

[4] = target: SpHof1-2
Protocol: as §1

[5] = target: SpHof1-3
Protocol: as §1

[6] = target: SpHse1
Protocol: as §1

[7] = target: SpLsb1
Protocol: as §1

[8] = target: SpLsb4
Protocol: as §1

[9] = target: SpMyo1
Protocol: as §1

[10] = target: SpNbp2
Protocol: as §1

[11] = target: SpPex13
Protocol: as §1

[12] = target: SpRvs167
Protocol: as §1

[13] = target: SpSla1-D1-D2
Protocol: as §1

[14] = target: SpSla1-D3
Protocol: as §1

[15] = target: AgAbp1
Protocol: as §1

[16] = target: AgBbc1
Protocol: as §1

[17] = target: AgBem1-D1
Protocol: as §1

[18] = target: AgBzz1-D1
Protocol: as §1

[19] = target: AgBzz1-D2
Protocol: as §1

[20] = target: AgCyk3
Protocol: as §1

[21] = target: AgFus1
Protocol: as §1

[22] = target: AgHof1
Protocol: as §1

[23] = target: AgHse1
Protocol: as §1

[24] = target: AgLsb1
Protocol: as §1

[25] = target: AgLsb4
Protocol: as §1

[26] = target: AgMyo5
Protocol: as §1

[27] = target: AgNbp2
Protocol: as §1

[28] = target: AgRvs167
Protocol: as §1

[29] = target: AgSho1
Protocol: as §1

[30] = target: AgSla1-D1-D2
Protocol: as §1

[31] = target: AgSla1-D3
Protocol: as §1

[32] = target: CaAbp1-D1
Protocol: as §1

[33] = target: CaAbp1-D2
Protocol: as §1

[34] = target: CaBbc1
Protocol: as §1

[35] = target: CaBem1-D1
Protocol: as §1

[36] = target: CaBzz1-D1
Protocol: as §1

[37] = target: CaBzz1-D2
Protocol: as §1

[38] = target: CaCyk3
Protocol: as §1

[39] = target: CaFus1
Protocol: as §1

[40] = target: CaHof1
Protocol: as §1

[41] = target: CaHse1
Protocol: as §1

[42] = target: CaLsb1
Protocol: as §1

[43] = target: CaLsb4
Protocol: as §1

[44] = target: CaMyo5
Protocol: as §1

[45] = target: CaNbp2
Protocol: as §1

[46] = target: CaRvs167
Protocol: as §1

[47] = target: CaRvs167-3
Protocol: as §1

[48] = target: CaSho1
Protocol: as §1

[49] = target: CaSla1-D1-D2
Protocol: as §1

[50] = target: CaSla1-D3
Protocol: as §1

[51] = target: ScAbp1
Protocol: as §1

[52] = target: ScBbc1
Protocol: as §1

[53] = target: ScBem1-D1
Protocol: as §1

[54] = target: ScBzz1-D1
Protocol: as §1

[55] = target: ScBzz1-D2
Protocol: as §1

[56] = target: ScCyk3
Protocol: as §1

[57] = target: ScFus1
Protocol: as §1

[58] = target: ScHof1
Protocol: as §1

[59] = target: ScHse1
Protocol: as §1

[60] = target: ScLsb1
Protocol: as §1

[61] = target: ScLsb2
Protocol: as §1

[62] = target: ScLsb3
Protocol: as §1

[63] = target: ScLsb4
Protocol: as §1

[64] = target: ScMyo3
Protocol: as §1

[65] = target: ScMyo5
Protocol: as §1

[66] = target: ScNbp2
Protocol: as §1

[67] = target: ScPex13
Protocol: as §1

[68] = target: ScRvs167
Protocol: as §1

[69] = target: ScSho1
Protocol: as §1

[70] = target: ScSla1-D1-D2
Protocol: as §1

[71] = target: ScSla1-D3
Protocol: as §1

[72] = target: SpAbp1-D1
Protocol: as §1

[73] = target: SpBbc1
Protocol: as §1

[74] = target: SpBzz1-D1
Protocol: as §1

Binder: LSKRLPLRFPEHTSS
- SPOT peptide array binding signal intensity [1]: ≤ 0
- SPOT peptide array binding signal intensity [2]: ≤ 0
- SPOT peptide array binding signal intensity [3]: 86
- SPOT peptide array binding signal intensity [4]: 36.2
- SPOT peptide array binding signal intensity [5]: 538
- SPOT peptide array binding signal intensity [6]: 403
- SPOT peptide array binding signal intensity [7]: 4.75
- SPOT peptide array binding signal intensity [8]: 1200
- SPOT peptide array binding signal intensity [9]: 3.75
- SPOT peptide array binding signal intensity [10]: 32
- SPOT peptide array binding signal intensity [11]: 2
- SPOT peptide array binding signal intensity [12]: 143
- SPOT peptide array binding signal intensity [13]: ≤ 0
- SPOT peptide array binding signal intensity [14]: ≤ 0

Binder: RRSKSLPITPKSIFN
- SPOT peptide array binding signal intensity [15]: 47
- SPOT peptide array binding signal intensity [16]: 30.8
- SPOT peptide array binding signal intensity [17]: 374
- SPOT peptide array binding signal intensity [18]: 59
- SPOT peptide array binding signal intensity [19]: 25
- SPOT peptide array binding signal intensity [20]: 6.5
- SPOT peptide array binding signal intensity [21]: 79.5
- SPOT peptide array binding signal intensity [22]: 125
- SPOT peptide array binding signal intensity [23]: 306
- SPOT peptide array binding signal intensity [24]: 1.5
- SPOT peptide array binding signal intensity [25]: 78.5
- SPOT peptide array binding signal intensity [26]: 0.5
- SPOT peptide array binding signal intensity [27]: 27
- SPOT peptide array binding signal intensity [28]: 0.667
- SPOT peptide array binding signal intensity [29]: 2230
- SPOT peptide array binding signal intensity [30]: 350
- SPOT peptide array binding signal intensity [31]: ≤ 0
- SPOT peptide array binding signal intensity [32]: 144
- SPOT peptide array binding signal intensity [33]: 310
- SPOT peptide array binding signal intensity [34]: 103
- SPOT peptide array binding signal intensity [35]: 55
- SPOT peptide array binding signal intensity [36]: 146
- SPOT peptide array binding signal intensity [37]: 61
- SPOT peptide array binding signal intensity [38]: 13.5
- SPOT peptide array binding signal intensity [39]: 368
- SPOT peptide array binding signal intensity [40]: 1
- SPOT peptide array binding signal intensity [41]: 1
- SPOT peptide array binding signal intensity [42]: 1
- SPOT peptide array binding signal intensity [43]: 57
- SPOT peptide array binding signal intensity [44]: 3
- SPOT peptide array binding signal intensity [45]: 128
- SPOT peptide array binding signal intensity [46]: 2.33
- SPOT peptide array binding signal intensity [47]: 8.25
- SPOT peptide array binding signal intensity [48]: 353
- SPOT peptide array binding signal intensity [49]: 1140
- SPOT peptide array binding signal intensity [50]: 0.5
- SPOT peptide array binding signal intensity [51]: 84
- SPOT peptide array binding signal intensity [52]: 11
- SPOT peptide array binding signal intensity [53]: 88
- SPOT peptide array binding signal intensity [54]: 31
- SPOT peptide array binding signal intensity [55]: 12.5
- SPOT peptide array binding signal intensity [56]: 54
- SPOT peptide array binding signal intensity [57]: 47.5
- SPOT peptide array binding signal intensity [58]: ≤ 0
- SPOT peptide array binding signal intensity [59]: 420
- SPOT peptide array binding signal intensity [60]: 2.5
- SPOT peptide array binding signal intensity [61]: 1
- SPOT peptide array binding signal intensity [62]: ≤ 0
- SPOT peptide array binding signal intensity [63]: 8
- SPOT peptide array binding signal intensity [64]: 8.5
- SPOT peptide array binding signal intensity [65]: 2
- SPOT peptide array binding signal intensity [66]: 47
- SPOT peptide array binding signal intensity [67]: ≤ 0
- SPOT peptide array binding signal intensity [68]: 0.333
- SPOT peptide array binding signal intensity [69]: 4000
- SPOT peptide array binding signal intensity [70]: 2340
- SPOT peptide array binding signal intensity [71]: 54
- SPOT peptide array binding signal intensity [72]: 205
- SPOT peptide array binding signal intensity [73]: 1.5
- SPOT peptide array binding signal intensity [74]: 204
- SPOT peptide array binding signal intensity [1]: ≤ 0
- SPOT peptide array binding signal intensity [2]: 3
- SPOT peptide array binding signal intensity [3]: 2190
- SPOT peptide array binding signal intensity [4]: 1340
- SPOT peptide array binding signal intensity [5]: 1120
- SPOT peptide array binding signal intensity [6]: 216
- SPOT peptide array binding signal intensity [7]: ≤ 0
- SPOT peptide array binding signal intensity [8]: 64.5
- SPOT peptide array binding signal intensity [9]: 24.8
- SPOT peptide array binding signal intensity [10]: 39.5
- SPOT peptide array binding signal intensity [11]: 5
- SPOT peptide array binding signal intensity [12]: 4.33
- SPOT peptide array binding signal intensity [13]: 1130
- SPOT peptide array binding signal intensity [14]: ≤ 0
